VDR inhibitor: Inhibitors of the vitamin D receptor (VDR): qHTS | AID 504847, 2011 | Potency, µM, most hits filed as inhibitors | 400,000 compounds, 0.93% hits | VDR-SRC2-3 peptide fluorescence polarization, 2 h
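The screen uses fluorescence polarization to detect compounds that interfere with recruitment of the SRC2-3 coactivator peptide to VDR; plates are read after 2 h at room temperature.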
BAZ2B block: qHTS Assay for Inhibitors of BAZ2B; Bromodomain adjacent to zinc finger domain protein 2B (Homo sapiens), Q9UIF8; AlphaScreen BAZ2B-H3K14Ac peptide displacement; Potency, µM (highest dose often 114 µM), actives largely listed as inhibitors; 360,000 compounds, 4.4% hits; AID 504333, 2011; also: nearly all actives have a fitted effect of over 60% in size
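Protein-peptide AlphaScreen: BAZ2B 50 nM, b-H3K14Ac 50 nM, 1x PBS pH 7.4 + 0.01% Tween-20. Preincubation 30 min RT; cpd 30 min RT (top 110 uM); beads 20 min RT, light-protected.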
PLK1 PBD block: qHTS for Inhibitors of PLK1-PDB (polo-like kinase 1 - polo-box domain): Primary Screen; Plk1 PBD binding of FITC phosphopeptide, fluorescence polarization; Serine/threonine-protein kinase PLK1 (Homo sapiens), P53350; 360,000 compounds, 2.8% hits; Potency, µM, hits mostly inhibitors; also: series mostly up to about 57 µM; nearly all actives have a fitted effect of over 65% in size
HP1b chromo inh: HTS for Inhibitors of HP1-beta Chromodomain Interactions with Methylated Histone Tails. AID 540317, 2011. AlphaScreen HP1-beta / biotin-H3K9me3 peptide binding. Chromobox protein homolog 1 (Homo sapiens), P83916. 390,000 compounds, 0.56% hits. Potency, µM (series often up to 114 µM), most hits filed as inhibitors; also: nearly all actives have a fitted effect of over 70% in size
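Compound inhibition of the preformed complex between 50 nM HP1-beta and 50 nM biotinylated H3K9me3 peptide was read by AlphaScreen. Buffer was PBS pH 7.4 with 0.01% Tween-20. Incubations ran 30 min at room temperature, with 10 ug/mL donor/acceptor beads.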
JMJD2A Tudor inh: qHTS Assay for Inhibitors of JMJD2A-Tudor Domain; AlphaScreen JMJD2A-Tudor / H3K4me3 peptide binding; Potency, µM (top dose mostly 114 µM), most hits filed as inhibitors; 390,000 compounds, 4.4% hits; AID 504339, 2011; also: nearly all actives have a fitted effect of over 50% in size
G9a inh: qHTS Assay for Inhibitors of Histone Lysine Methyltransferase G9a; Histone-lysine N-methyltransferase EHMT2 (Homo sapiens), Q96KQ7; G9a H3K9 monomethylation, AlphaScreen, 2 h; Potency, µM (top dose mostly 102 µM), most hits filed as inhibitors; 350,000 compounds, 8.8% hits; AID 504332, 2011; also: nearly all actives have a fitted effect of over 75% in size
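Step 1: enzyme (final 20 nM) with compound, 15 min RT. Step 2: substrate peptide 500 nM and SAM 20 uM, 2 h RT. Step 3: anti-H3K9me1 antibody and AlphaScreen beads, 10 min, then plate read.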
Each line names hits and unclear results; the compound was inactive in the other large screens. This is a sample that favours compounds with a hit; in the whole collection about 11% have one here. Calls follow the shape of the dose curve; as a rule, active = well fitted curve in the direction sought with a large enough effect; inconclusive = small, poorly fitted or top-dose-only effect, or another doubt; inactive = no such curve, though single readings can be large; an effect the other way counts as inactive or inconclusive.

Cc1cn2c(=O)c3ccccc3nc2n2c(=O)c3ccccc3nc12	none (no result: BAZ2B block, PLK1 PBD block, HP1b chromo inh, JMJD2A Tudor inh, G9a inh)
COc1ccc(CN(Cc2ccccc2)C(=O)C2CC2)cc1COc1ccc(NC(C)=O)cc1	JMJD2A Tudor inh inconclusive (no result: BAZ2B block, PLK1 PBD block, G9a inh)
Cc1ccc(-n2nc3ccc(NC(=O)c4ccc5c(c4)OCO5)cc3n2)cc1	G9a inh 70.8µM
CSc1ccc(/C=C2\CCn3c2nc2cc(C(=O)O)ccc2c3=O)cc1	VDR inhibitor inconclusive, JMJD2A Tudor inh inconclusive, G9a inh inconclusive
Cc1ccc(S(=O)(=O)N(Cc2ccccc2)c2ccccc2C(=O)NCc2ccco2)cc1	BAZ2B block inconclusive, JMJD2A Tudor inh inconclusive, G9a inh 50µM
N#Cc1c(-n2ncnc2-c2cccc(Br)c2)sc2c1CCCCC2	JMJD2A Tudor inh inconclusive (no result: PLK1 PBD block)
CC(C)=C1C2CCC1C1C(=O)N(c3ccc4c(c3)OCO4)C(=O)C21 (stereo not drawn)	none
[O-][n+]1c2c(c3c4non(O)c4ccc31)CCCC2	BAZ2B block 40µM, JMJD2A Tudor inh inconclusive, G9a inh inconclusive
CC(C)(O)C(=O)NNC(=S)Nc1cccc(C(F)(F)F)c1	G9a inh 7.94µM
Cc1ccc(NC(=S)N(CCCN2CCCC2)Cc2cccn2Cc2ccc(Cl)cc2)cc1C	JMJD2A Tudor inh 50.1µM
COc1cc(/C=C2/SC(=S)NC2=O)ccc1OS(=O)(=O)c1ccc(C)cc1	VDR inhibitor 50.1µM, BAZ2B block 50.1µM, PLK1 PBD block 9.47µM, HP1b chromo inh inconclusive, JMJD2A Tudor inh 56.2µM, G9a inh 20µM
COc1ccc(N2CCN(CCCNC(=O)c3nnc(Cc4ccccc4Cl)o3)CC2)cc1	BAZ2B block 35µM, HP1b chromo inh inconclusive, JMJD2A Tudor inh 50µM, G9a inh 13µM (no result: PLK1 PBD block)
CCN(C(=O)COC(=O)c1ccc(Cl)nc1)C1CCS(=O)(=O)C1 (stereo not drawn)	none
CC1CC=CC2C1C(=O)N(Cc1ccccc1)C2c1ccc(-c2ccc(F)cc2)cc1F (stereo not drawn)	none (no result: BAZ2B block, PLK1 PBD block, G9a inh)
O=C(NCc1ccco1)C1CCCN1C(=O)Nc1cccc(Cl)c1 (stereo not drawn)	none
CN(C)c1ccc(-c2cc[nH]c(=O)c2N)cc1	JMJD2A Tudor inh 20µM (no result: VDR inhibitor, BAZ2B block, PLK1 PBD block, HP1b chromo inh, G9a inh)
CC1CCC(NC(=O)Nc2cccs2)CC1 (stereo not drawn)	G9a inh inconclusive
CCOc1ccc2c(c1)C(C)=CC(C)(C)N2C(=O)Nc1ccccc1	VDR inhibitor inconclusive, BAZ2B block 50µM, HP1b chromo inh inconclusive, JMJD2A Tudor inh 56µM, G9a inh 50µM
CCSc1nnc(NC(=O)CSc2nnc(Cc3cccn3C)n2CCc2ccccc2)s1	BAZ2B block inconclusive
CCOc1ccc(Br)cc1C1C(C(=O)OC)=C(C)NC2=C1C(=O)c1ccccc12 (stereo not drawn)	BAZ2B block 22.4µM, HP1b chromo inh inconclusive, JMJD2A Tudor inh 25.1µM, G9a inh inconclusive (no result: PLK1 PBD block)
Cc1cccc(N2NC(=O)/C(=C/c3ccc(-c4ccc(Cl)c(C(=O)O)c4)o3)C2=O)c1	VDR inhibitor inconclusive, PLK1 PBD block 16.8µM, HP1b chromo inh inconclusive, JMJD2A Tudor inh inconclusive, G9a inh 12.6µM (no result: BAZ2B block)
CC(=O)N1CCc2cc(C(=O)CN3CCN(c4ccccn4)CC3)ccc21	G9a inh 20µM
CCCCCCCCCCCC1=C(O)C(=O)C=C(O)C1=O	VDR inhibitor inconclusive, PLK1 PBD block 30µM, HP1b chromo inh inconclusive, JMJD2A Tudor inh 28µM (no result: BAZ2B block, G9a inh)
NC(=O)COc1ccc(-c2noc(COc3ccc(Cl)cc3)n2)cc1	none (no result: PLK1 PBD block)
CN(CC(=O)Nc1cccc(F)c1)CC(=O)N(C)CC(=O)Nc1ccccc1Br	VDR inhibitor inconclusive
COc1ccc2oc(C(=O)Nc3ccc(S(=O)(=O)N(C)C4CCN(C)CC4)cc3)c(C)c2c1	none
CCOc1ccc(NC(=O)c2cc(=O)c3ccc(C)c(C)c3o2)cc1	none (no result: PLK1 PBD block)
Cc1ccccc1C1C(C#N)=C2N=C(N)c3c(sc4c3CCCCC4)N2C2=C1C(=O)CCC2 (stereo not drawn)	BAZ2B block 45µM, G9a inh inconclusive
CCCN(CCC)C(=O)Cn1c(=O)n(CCCCCC(=O)NCc2ccc3c(c2)OCO3)c(=O)c2sccc21	none (no result: PLK1 PBD block)
NS(=O)(=O)c1ccc(NC(=S)NCc2ccccc2Cl)cc1	PLK1 PBD block inconclusive, G9a inh inconclusive
COc1ccc(Cn2c(C)nc3c(c2=O)c2nc4ccccc4nc2n3Cc2ccco2)cc1	VDR inhibitor inconclusive, PLK1 PBD block 7.5µM, HP1b chromo inh inconclusive, JMJD2A Tudor inh inconclusive (no result: BAZ2B block, G9a inh)
O=C1CCN(Cc2ccccc2)C=C1c1ccc2ccccc2c1	PLK1 PBD block inconclusive, JMJD2A Tudor inh 45µM (no result: BAZ2B block, G9a inh)
COc1ccccc1NC(=S)N(CCN1CCCCCC1)Cc1cccs1	none
CC1(C(=O)c2ccccc2)C2c3c(ccc4ccccc34)OC(=O)C21C(=O)N1CCOCC1 (stereo not drawn)	BAZ2B block inconclusive, G9a inh 79µM
CCCCCN1C2=NCCN2c2ccccc21	PLK1 PBD block 24µM, HP1b chromo inh inconclusive
Cc1c(C(=O)C(=O)N2CCCc3ccccc32)c2ccccc2n1C	none
CC(C)(C)C1CCc2c(sc(NC(=O)CSc3ncn[nH]3)c2C#N)C1 (stereo not drawn)	PLK1 PBD block 19µM, G9a inh 25µM
CCCN1CCC(NC(=S)Nc2ccc(OC)c(OC)c2)CC1	G9a inh 50.1µM
CCCCc1ccc(-n2c(Cc3cccs3)n[nH]c2=S)cc1	BAZ2B block inconclusive, JMJD2A Tudor inh inconclusive, G9a inh 1.8µM
COc1cc(C(=S)N2CCCC2)ccc1OCc1ccc(C)cc1	PLK1 PBD block inconclusive, G9a inh 32µM
CCOc1ccc(NS(=O)(=O)c2ccc3c(c2)n(C)c(=O)n3C)cc1	BAZ2B block inconclusive
CC(Oc1ccc(Cl)cc1)C(=O)NCCCn1ccnc1 (stereo not drawn)	none
Oc1ccc(C[C@@H]2CNCCN2CCc2cc(C(F)(F)F)cc(C(F)(F)F)c2)cc1	none
COc1ccc(C(=O)C(=NNc2ccccc2)c2ccc(OC)cc2)cc1	HP1b chromo inh inconclusive, JMJD2A Tudor inh 45µM (no result: BAZ2B block, G9a inh)
C/C(=N\NC(=O)c1ccc(F)cc1)c1ccccn1	BAZ2B block 10µM, JMJD2A Tudor inh 35.5µM, G9a inh inconclusive
COc1cc(SC)ccc1C(=O)N1CCN(c2ccccc2)CC1	none
O=C(Nc1nc(-c2ccccc2)cs1)c1cccc([N+](=O)[O-])c1	BAZ2B block 40µM, JMJD2A Tudor inh inconclusive, G9a inh 32µM
CCOC(=O)C1CCCN(c2nc3c(S(=O)(=O)c4ccc(CC)cc4)nnn3c3ccsc23)C1 (stereo not drawn)	none (no result: PLK1 PBD block)
CCCCC(=O)NC(c1ccccc1Cl)c1ccc2cccnc2c1O (stereo not drawn)	none (no result: G9a inh)
S=c1[nH]nc(COc2ccccc2)n1/N=C/C=C/c1ccco1	BAZ2B block 45µM, PLK1 PBD block inconclusive, HP1b chromo inh inconclusive, JMJD2A Tudor inh 20µM (no result: G9a inh)
O=C(Nc1cccc(Cl)c1)c1cc(-c2ccc3c(c2)OCO3)on1	none (no result: PLK1 PBD block)
CCCCNC(=O)c1ccc2c(=O)n(Cc3ccc(OC)cc3)c(=O)[nH]c2c1	none (no result: PLK1 PBD block)
